56 sequences from the supplement of paper PMC7726561 can be followed below.

Whole data set: some 1,400 sequences, median “thermal melting temperature (Tm) of peptide-HLA complex” near 60, cut for the lowest 2% near 45. This excerpt belongs to a sample that is enriched for the lowest values.
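Also: lysates heated 10 min at 37–73 °C, complexes pulled down with pan-HLA I antibody, peptide signal by DIA-MS relative to 37 °C, Tm where half the complex is unfolded.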

In the test the target is HLA-B*07:02. Kind of test: thermal melting temperature (Tm) of peptide-HLA complex; higher = more thermostable pHLA complex. As to conditions: C1R-B*07:02.
MPKVKTIEL returned a thermal melting temperature of 56.4 °C.

In the case of VPQVKASAL, the thermal melting temperature was 59 °C.

Sequence APSDLRTIQTF registered a thermal melting temperature of 62.8 °C.

As for GSISRIYL, the thermal melting temperature was found to be 41.4 °C.

In the case of SPLPSPSAM, the thermal melting temperature worked out at 63.8 °C.

With IPRGADNLVAI, the thermal melting temperature came out at 61.8 °C.

Turning to TPINKPPVL, the thermal melting temperature turned out to be 56 °C.

The sequence SPLVSRLTL came in with a thermal melting temperature of 61.4 °C.

LPNGRDTPAL: the thermal melting temperature came to 59.2 °C.

VPRPPSLLATL displayed a thermal melting temperature of 62.9 °C.

For APRGTGIVSA, the thermal melting temperature came out at 57.4 °C.

In the case of TPEEVRLPL, the thermal melting temperature amounted to 62.1 °C.

Sequence RPDYRNITF displayed a thermal melting temperature of 61.7 °C.

As for HPVVSSVPL, the thermal melting temperature is 57.8 °C.

As for RPQLKGVVL, the thermal melting temperature is 61.1 °C.

RPAPLVQQL returned a thermal melting temperature of 58.3 °C.

For the sequence SPRGAGYLF, the thermal melting temperature stood at 63 °C.

With APGPPGRSML, the thermal melting temperature worked out at 60 °C.

Regarding RPYGVGLLI, the thermal melting temperature turned out to be 59 °C.

For LPSGDRVAVSV, the thermal melting temperature was 61 °C.

For the sequence SPGPSRPGL, the thermal melting temperature amounted to 56.1 °C.

For LPRKPSVPW, the thermal melting temperature turned out to be 59.5 °C.

For KPHIGLTEL, the thermal melting temperature was determined as 60.7 °C.

LPSPSPRISL yielded a thermal melting temperature of 60.6 °C.

AVILRALSL: the thermal melting temperature was determined as 61.1 °C.

Sequence TPQQGAQTSL came in with a thermal melting temperature of 40.5 °C.

In turn, HPRKGFPGSL had a thermal melting temperature of 45 °C.

QPNLKLLAM: the thermal melting temperature was 62.9 °C.

KPQTKLLIL had a thermal melting temperature of 60.8 °C.

With SPNLRLLDL, the thermal melting temperature amounted to 63.4 °C.

LPRTIFPTSTI yielded a thermal melting temperature of 62.8 °C.

SPIYISRII had a thermal melting temperature of 58.8 °C.

RPADSMLNVL returned a thermal melting temperature of 62 °C.

QPVAGRPSL yielded a thermal melting temperature of 55.8 °C.

YPFFRGVTI: the thermal melting temperature was determined as 61.8 °C.

With FPRSVVEFL, the thermal melting temperature was found to be 62 °C.

With HPAAFPLPV, the thermal melting temperature turned out to be 57.7 °C.

Turning to LPGLRDLVL, the thermal melting temperature worked out at 61.7 °C.

On to GPMNLRAAF, for which the thermal melting temperature worked out at 62.1 °C.

Regarding LPQPVPLSV, the thermal melting temperature turned out to be 62.6 °C.

RPKALTQVL showed a thermal melting temperature of 61 °C.

With SPLVSRLTLY, the thermal melting temperature is 41.1 °C.

In the case of IPSIRNGIL, the thermal melting temperature is 62.8 °C.

As for HPISSEELLSL, the thermal melting temperature is 58.6 °C.

For the sequence KPFDQTTISL, the thermal melting temperature amounted to 61.3 °C.

Take IFSEVPVQL: the thermal melting temperature worked out at 42.1 °C.

As to RPAQVSQPF, the thermal melting temperature is 60.2 °C.

YIDEGRLVL yielded a thermal melting temperature of 51.6 °C.

In turn, NPRNFSDNQL yielded a thermal melting temperature of 53 °C.

Turning to MPARWLTHL, the thermal melting temperature was found to be 55 °C.

In turn, APAPRPSL gave a thermal melting temperature of 58.1 °C.

In turn, LPAPKGPAL gave a thermal melting temperature of 57.9 °C.

VPKPPSIEEF registered a thermal melting temperature of 62.3 °C.

As to QPRSPGPDYSL, the thermal melting temperature came to 57.7 °C.

Sequence RPRPGNILLQL displayed a thermal melting temperature of 55.6 °C.

As to AANPNRFITL, the thermal melting temperature stood at 61.1 °C.
